Test results from PubChem BioAssay (NCATS).
“And” between values parts separate entries of the source, which are not always exact repeats. Equal values may be shown once. Inconclusive results are not listed. The source made the active and inactive calls. Calls follow the shape of the dose curve; as a rule, active = well fitted curve in the direction sought with a large enough effect; inconclusive = small, poorly fitted or top-dose-only effect, or another doubt; inactive = no such curve, though single readings can be large; an effect the other way counts as inactive or inconclusive.

Legend:
[1] = Cell Viability - LYMP1-003 - Assay at 24 hr (AID 963)
Method in brief: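 Human lymphoblastoid LYMP1-003 cells, 2500/well, treated 24 h at 37 C in complete medium. Viability read as intracellular ATP by CellTiter-Glo luminescence after 30 min at room temperature; AC50 from Hill-equation fits of qHTS concentration-response.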

[2] = Cell Viability - LYMP1-003 - Assay at 40 hr (AID 964); also: nearly all actives have a fitted effect of over 60% in size; also: potency is read from the fitted curve at half-maximal effect
Method in brief: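 LYMP1-003 human lymphoblastoid cells, 2500/well, preincubated 5 h at 37 C, then treated with compound for 40 h at 37 C. Intracellular ATP read by CellTiter-Glo luminescence after 30 min at room temperature; AC50 from Hill-equation fits.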

[3] = Cell Viability - LYMP2-004 (AID 966); also: nearly all actives have a fitted effect of over 65% in size; also: potency is read from the fitted curve at half-maximal effect
Method in brief: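 Lymphoblastoid LYMP2-004 cells, 2500 per well, were preincubated for 5 hr and then treated with compound for 24 h at 37 C in complete medium. Viability was read as cellular ATP by CellTiter-Glo luminescence, and AC50 values were taken from Hill fits to concentration-response data.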

[4] = Cell Viability - LYMP2-005 (AID 967); also: potency is read from the fitted curve at half-maximal effect
Method in brief: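 CellTiter-Glo luminescence (cellular ATP) read-out; LYMP2-005 lymphoblastoid cells, 2500/well, 5 h pre-incubation, then 24 h compound exposure at 37 C in complete medium. Tetraoctylammonium bromide positive control; AC50 by standard Hill fit.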

[5] = Cell Viability - LYMP2-009 (AID 968); also: nearly all actives have a fitted effect of over 55% in size; also: potency is read from the fitted curve at half-maximal effect
[6] = Cell Viability - LYMP2-011 (AID 969); also: nearly all actives have a fitted effect of over 60% in size; also: potency is read from the fitted curve at half-maximal effect
Method in brief: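 2500 cells/well in complete medium, compound-treated 24 h at 37 C. Viability read as intracellular ATP by CellTiter-Glo luminescence after 30 min at room temperature. AC50 from Hill fits of qHTS concentration-response data.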

[7] = Cell Viability - LYMP2-013 (AID 970); also: nearly all actives have a fitted effect of over 55% in size; also: potency is read from the fitted curve at half-maximal effect
Method in brief: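 Human lymphoblastoid LYMP2-013 cells, 2500/well, treated 24 h at 37 C in complete medium; viability as intracellular ATP by CellTiter-Glo luminescence after 30 min. AC50 from Hill fits of qHTS concentration-response.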

[8] = Cell Viability - LYMP2-015 (AID 971); also: nearly all actives have a fitted effect of over 55% in size; also: potency is read from the fitted curve at half-maximal effect
Method in brief: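 LYMP2-015 human lymphoblastoid cells (2500/well) in complete medium, compound-treated 24 h at 37 C; viability read as cellular ATP by CellTiter-Glo luminescence after 30 min at room temperature. AC50 from Hill-equation fits of qHTS concentration-response data.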

[9] = Cell Viability - LYMP2-017 (AID 972); also: nearly all actives have a fitted effect of over 55% in size; also: potency is read from the fitted curve at half-maximal effect
Method in brief: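 LYMP2-017 human lymphoblastoid cells (2500/well) settled 5 hr at 37 C, then exposed to compound 24 hr at 37 C in complete medium. Viability taken as intracellular ATP by CellTiter-Glo luminescence after 30 min at RT; AC50 from Hill fits.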

[10] = Cell Viability - LYMP2-019 (AID 973); also: nearly all actives have a fitted effect of over 55% in size; also: potency is read from the fitted curve at half-maximal effect
Method in brief: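 Human lymphoblastoid LYMP2-019 cells (2500/well) preincubated 5 h at 37 C, then treated 24 h at 37 C in complete medium. Viability by CellTiter-Glo ATP luminescence after 30 min at room temperature; AC50 from Hill fits.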

[11] = Cell Viability - LYMP2-021 (AID 974); also: potency is read from the fitted curve at half-maximal effect
Method in brief: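 Human lymphoblastoid LYMP2-021 cells, 2500/well in complete medium, treated 24 hours at 37 C. Intracellular ATP by CellTiter-Glo luminescence (30 min, RT); AC50 from Hill fits of concentration-response.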

[12] = Cell Viability - LYMP2-023 (AID 975); also: nearly all actives have a fitted effect of over 55% in size; also: potency is read from the fitted curve at half-maximal effect
Method in brief: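 LYMP2-023 human lymphoblastoid cells, 2500/well, preincubated 5 hr at 37 C, then compound-treated 24 hr at 37 C in complete medium. CellTiter-Glo luminescence (ATP) after 30 min at room temperature; AC50 from Hill-equation fits; tetraoctylammonium bromide positive control.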

[13] = Cell Viability - LYMP2-002 (AID 977); also: potency is read from the fitted curve at half-maximal effect
Method in brief: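 Human lymphoblastoid LYMP2-002 cells, 2500 per well, exposed to compounds for 24 h at 37 C in complete medium; viability read as intracellular ATP by CellTiter-Glo luminescence, AC50 from Hill fits.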

[14] = Cell Viability - LYMP2-006 (AID 978); also: nearly all actives have a fitted effect of over 60% in size; also: potency is read from the fitted curve at half-maximal effect
Method in brief: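 Human lymphoblastoid cells, 2500 per well, were preincubated 5 hr at 37 C, then exposed to compounds for 24 hr at 37 C in complete medium. Viability was read as intracellular ATP by CellTiter-Glo luminescence; AC50 from Hill-equation fits of qHTS concentration-response data.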

[15] = Cell Viability - LYMP2-007 (AID 979);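 also: cells exposed to compound for 24 h before reading; nearly all actives have a fitted effect of over 60% in size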; also: potency is read from the fitted curve at half-maximal effect
Method in brief: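 Human lymphoblastoid LYMP2-007 cells (2500/well) preincubated 5 h at 37 C, then treated 24 h at 37 C in complete medium. Viability by CellTiter-Glo ATP luminescence after 30 min at room temperature; AC50 from Hill fits.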

[16] = Cell Viability - LYMP2-008 (AID 980); also: nearly all actives have a fitted effect of over 60% in size; also: potency is read from the fitted curve at half-maximal effect
Method in brief: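 LYMP2-008 lymphoblastoid cells (2500/well) plated 5 h, then treated 24 h at 37 C in complete medium. Viability read as intracellular ATP by CellTiter-Glo luminescence after 30 min at room temperature; AC50 from Hill fits.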

[17] = Cell Viability - LYMP2-010 (AID 981); also: nearly all actives have a fitted effect of over 55% in size; also: potency is read from the fitted curve at half-maximal effect
Method in brief: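 Human lymphoblastoid LYMP2-010 cells (2500/well) treated 24 h at 37 C in complete medium; viability read as intracellular ATP by CellTiter-Glo luminescence. AC50 from Hill fits of concentration-response data; tetraoctylammonium bromide positive control.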

[18] = Cell Viability - LYMP2-012 (AID 982); also: potency is read from the fitted curve at half-maximal effect
[19] = Cell Viability - LYMP2-014 (AID 983); also: nearly all actives have a fitted effect of over 50% in size; also: potency is read from the fitted curve at half-maximal effect
Method in brief: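 LYMP2-014 human lymphoblastoid cells, 2500/well, treated 24 h at 37 C in complete medium; viability by CellTiter-Glo ATP luminescence after 30 min at room temperature. AC50 from Hill fits of qHTS concentration-response; tetraoctylammonium bromide positive control.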

[20] = Cell Viability - LYMP2-016 (AID 984); also: nearly all actives have a fitted effect of over 55% in size; also: potency is read from the fitted curve at half-maximal effect
Method in brief: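 Human lymphoblastoid cells (LYMP2-016), 2500/well in complete medium, preincubated 5 hr at 37 C, then compound-treated 24 hr at 37 C. Intracellular ATP read by CellTiter-Glo luminescence after 30 min at room temperature; AC50 from Hill-equation concentration-response fits.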

Measured: Potency

CCCC(C)(COC(N)=O)COC(=O)NC(C)C (stereo not given)
inactive: [1] | [2] | [3] | [4] | [5] | [6] | [7] | [8] | [9] | [10] | [11] | [12] | [13] | [14] | [15] | [16] | [17] | [18] | [19] | [20]

Oc1ccc(Cl)cc1Cc1ccccc1
inactive: [1] | [2] | [3] | [4] | [5] | [6] | [7] | [8] | [9] | [10] | [11] | [12] | [13] | [14] | [15] | [16] | [17] | [18] | [19] | [20]

CNCC(O)c1ccc(O)cc1 (stereo not given)
inactive: [1] | [2] | [3] | [4] | [5] | [6] | [7] | [8] | [9] | [10] | [11] | [12] | [13] | [14] | [15] | [16] | [17] | [18] | [19] | [20]

CN(C)CCC=C1c2ccccc2CCc2ccccc21
active: [8] 31.6 µM

Oc1cccc2cccnc12
active: [2] 31.6 µM and 39.8 µM | [3] 15.8 µM and 12.6 µM | [5] 10 µM | [7] 15.8 µM | [8] 12.6 µM | [9] 12.6 µM and 10 µM | [10] 10 µM | [12] 25.1 µM | [13] 25.1 µM and 15.8 µM | [14] 25.1 µM and 15.8 µM | [15] 15.8 µM | [16] 15.8 µM and 12.6 µM | [17] 12.6 µM and 10 µM | [18] 15.8 µM and 10 µM | [19] 15.8 µM and 12.6 µM | [20] 15.8 µM

NCC(O)c1ccc(O)cc1 (stereo not given)
inactive: [1] | [2] | [3] | [4] | [5] | [6] | [7] | [8] | [9] | [10] | [11] | [12] | [13] | [14] | [15] | [16] | [17] | [18] | [19] | [20]

CC(COc1ccccc1)N(CCCl)Cc1ccccc1 (stereo not given)
active: [5] 39.8 µM | [6] 50.1 µM | [7] 39.8 µM | [8] 39.8 µM | [9] 39.8 µM | [11] 50.1 µM | [12] 50.1 µM | [13] 50.1 µM | [14] 50.1 µM | [15] 39.8 µM | [16] 39.8 µM

CCOP(=S)(OCC)Oc1cc(C)nc(C(C)C)n1
inactive: [1] | [2] | [3] | [4] | [5] | [6] | [7] | [8] | [9] | [10] | [11] | [12] | [13] | [14] | [15] | [16] | [17] | [18] | [19] | [20]

C[C@]12C/C(=C/O)C(=O)C[C@@H]1CC[C@@H]1[C@@H]2CC[C@@]2(C)[C@H]1CC[C@]2(C)O
inactive: [1] | [4]
active: [11] 63.1 µM | [17] 50.1 µM

CC(=O)Oc1ccccc1C(=O)Nc1ncc([N+](=O)[O-])s1
active: [2] 12.6 µM | [4] 31.6 µM | [6] 50.1 µM | [7] 39.8 µM | [10] 31.6 µM | [11] 39.8 µM | [13] 31.6 µM | [16] 31.6 µM | [17] 39.8 µM | [18] 39.8 µM | [20] 39.8 µM

N[C@@H](Cc1ccc(N(CCCl)CCCl)cc1)C(=O)O
inactive: [1] | [2]
active: [5] 39.8 µM | [6] 39.8 µM | [7] 39.8 µM | [8] 31.6 µM | [9] 39.8 µM | [10] 39.8 µM | [11] 39.8 µM | [12] 39.8 µM | [13] 39.8 µM | [14] 39.8 µM | [15] 25.1 µM | [16] 31.6 µM | [17] 31.6 µM | [18] 31.6 µM | [19] 31.6 µM | [20] 25.1 µM

c1ccc2c(c1)Nc1ccccc1S2
inactive: [1] | [2] | [3] | [4] | [5] | [6] | [7] | [8] | [9] | [10] | [11] | [12] | [13] | [14] | [15] | [16] | [17] | [18] | [19] | [20]

OCCOc1ccccc1
inactive: [1] | [2] | [3] | [5] | [6] | [7] | [8] | [9] | [10] | [11] | [12] | [13] | [14] | [15] | [16] | [17] | [18] | [19] | [20]

Oc1ccccc1-c1ccccc1
inactive: [1] | [2] | [3] | [4] | [5] | [6] | [7] | [8] | [9] | [10] | [11] | [12] | [13] | [14] | [15] | [16] | [17] | [18] | [19] | [20]

Clc1ccc(COC(Cn2ccnc2)c2ccc(Cl)cc2Cl)cc1 (stereo not given)
inactive: [1] | [8]
active: [6] 79.4 µM | [15] 50.1 µM | [16] 50.1 µM
